Test systems include NCI-H23 lung; NCI-H226 lung; NCI-H322M lung; HOP-62 NSCLC; NCI-H460 lung; HOP-92 NSCLC; NCI-H522 lung; A549/ATCC NSCLC; 786-0 renal; COLO 205 colon; DU-145 prostate; K-562 leukemia; MALME-3M melanoma; MDA-MB-231 breast; RXF 393 renal; SF-268 CNS; SF-295 CNS; SF-539 CNS; UACC-257 melanoma; M14 melanoma.
Holding throughout (assay): NCI-60 one-dose screen, 48 h (100 = growth as untreated, 0 = no growth, -100 = all killed)
Details in all cases: 10 µM unless noted

Each structure is given as a SMILES string. The panel holds about 83,000 compounds, 20% with a hit somewhere; the sample as a whole holds those more often.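 Plates (96-well) were seeded with cells, treated with compound at one concentration, and incubated for 48 hours before percent growth was determined.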 Values without a mark were called inactive. Calls of active or inactive are those of the source. How the source made its calls: active means growth percent below 10; inactive means the rest.

`CN1CCN(Cc2ccc(NC(=O)c3cc(C#Cc4cnc(N)c5ncccc45)n(C)n3)cc2C(F)(F)F)CC1`: the growth was 97.8% in the experiment with NCI-H23 lung; 115% in the experiment on NCI-H226 lung; 127% in the experiment with NCI-H322M lung; 100% in the experiment on HOP-62 NSCLC; 9.09% (active) in the experiment on NCI-H460 lung; 103% in the experiment with HOP-92 NSCLC. Besides, the growth in the experiment on NCI-H522 lung is 99.7%; with A549/ATCC NSCLC it was 47.5%; in the experiment with 786-0 renal, 9.92% (active); in the experiment on COLO 205 colon, 115%; in the experiment with DU-145 prostate, 83.9%; in the experiment on K-562 leukemia, 1.62% (active). Besides, the growth in the experiment on MALME-3M melanoma was 79.9%; in the experiment on MDA-MB-231 breast it was 102%; in the experiment on RXF 393 renal, 69.3%; in the experiment with SF-268 CNS it was 102%; in the experiment on SF-295 CNS, 102%; with SF-539 CNS, 70.5%. The growth with UACC-257 melanoma was 102%; in the experiment with M14 melanoma it was 113%.
Regarding `COc1cc(-c2ccc(-c3ccc(C(=N)N)s3)s2)cc(OC)c1OC`, the growth in the experiment with NCI-H23 lung was 71.5%; with NCI-H226 lung it was 89.4%; in the experiment on NCI-H322M lung it was 69.1%; in the experiment with HOP-62 NSCLC, 69.9%; in the experiment on NCI-H460 lung, 17.3%; with HOP-92 NSCLC, 33.6%. The growth in the experiment with NCI-H522 lung was 61.5%; in the experiment on A549/ATCC NSCLC it was 32.8%; in the experiment on 786-0 renal, 9.32% (active); with COLO 205 colon it was -61.8% (active); in the experiment with DU-145 prostate it was 36.2%; with K-562 leukemia, -33.6% (active). For the same molecule, the growth is -90.7% (active) in the experiment on MALME-3M melanoma; 10% with MDA-MB-231 breast; 54.1% in the experiment on RXF 393 renal; 46.8% in the experiment on SF-268 CNS; 51% with SF-295 CNS; -35.6% (active) with SF-539 CNS. Further, the values for the growth in the experiment on UACC-257 melanoma and in the experiment with M14 melanoma were 75.7% and -53.4% (active), respectively.
On to `C[C@H]1c2ccccc2CN1CCCOc1cc2c(cc1OCC1CC1)C1(CCCC1)C(N)=N2`, for which the growth is 67.2% with NCI-H23 lung; 53.1% in the experiment with NCI-H226 lung; 89.7% with NCI-H322M lung; 82% with HOP-62 NSCLC; 38.5% with NCI-H460 lung; 23.2% with HOP-92 NSCLC. Also, the growth with NCI-H522 lung was 73.7%; with A549/ATCC NSCLC, 74.1%; in the experiment on 786-0 renal, 56.4%; in the experiment with COLO 205 colon, -66.4% (active); in the experiment on DU-145 prostate, 75.6%; with K-562 leukemia it was 2.69% (active). Also, the growth is -84.7% (active) in the experiment with MALME-3M melanoma; 34.5% in the experiment with MDA-MB-231 breast; 34.2% with RXF 393 renal; 70.6% in the experiment with SF-268 CNS; 55.3% in the experiment with SF-295 CNS; 48.1% in the experiment with SF-539 CNS. Also, the growth in the experiment on UACC-257 melanoma was -68.1% (active); with M14 melanoma, -70.4% (active).
Take `N#Cc1c(-c2ccc(F)cc2)cc(-c2cccc(Cl)c2)[nH]c1=O`: the growth in the experiment on NCI-H23 lung was 62.8%; in the experiment on NCI-H226 lung, 54.1%; in the experiment on NCI-H322M lung it was 75.2%; in the experiment on HOP-62 NSCLC, 28%; with NCI-H460 lung it was 86.8%; in the experiment with HOP-92 NSCLC it was 29.7%. The growth is 57.9% in the experiment on NCI-H522 lung; 46.3% with A549/ATCC NSCLC; 42.1% in the experiment on 786-0 renal; 116% in the experiment with COLO 205 colon; 73.9% in the experiment with DU-145 prostate; 56.2% in the experiment with K-562 leukemia. Besides, the growth is 70.1% in the experiment with MALME-3M melanoma; 60.7% in the experiment with MDA-MB-231 breast; 51.7% in the experiment with RXF 393 renal; 41.9% in the experiment on SF-268 CNS; 71.4% in the experiment on SF-295 CNS; 9.45% (active) in the experiment on SF-539 CNS. For the same molecule, the growth was 93.8% with UACC-257 melanoma and 82.3% in the experiment on M14 melanoma.
On to `CN(C)C(=S)NN=C(c1ccccn1)c1ccccn1`, for which the growth is 38.5% in the experiment with NCI-H23 lung; 24.6% in the experiment with NCI-H226 lung; 11.5% with NCI-H322M lung; 26% in the experiment with HOP-62 NSCLC; 0.166% (active) in the experiment with NCI-H460 lung; 64.7% with HOP-92 NSCLC. Moreover, the growth in the experiment on NCI-H522 lung was 13.7%; with A549/ATCC NSCLC, 12.9%; in the experiment with 786-0 renal it was 14.6%; in the experiment with COLO 205 colon it was 38%; in the experiment with DU-145 prostate, -18.9% (active); with K-562 leukemia, 7.91% (active). Further, the growth in the experiment with MALME-3M melanoma is -6.46% (active); with MDA-MB-231 breast it was 40.3%; in the experiment with RXF 393 renal, 6.64% (active); with SF-268 CNS, 24.6%; with SF-295 CNS, 21.5%; in the experiment on SF-539 CNS it was -48.2% (active). Also, the growth in the experiment on UACC-257 melanoma is 35.9%; with M14 melanoma, 17.2%.
For `O=C1N/C(=N/N=C(c2ccccc2)c2ccccc2)S/C1=C\c1ccc(Br)cc1`, the growth in the experiment on NCI-H23 lung was 94.1%; in the experiment on NCI-H226 lung, 84.7%; in the experiment with NCI-H322M lung, 95%; in the experiment with HOP-62 NSCLC, 98.1%; in the experiment with NCI-H460 lung, 98.4%; in the experiment with HOP-92 NSCLC, 92.3%. The growth with NCI-H522 lung is 69.6%; in the experiment with A549/ATCC NSCLC, 74.7%; with 786-0 renal it was 98%; in the experiment on COLO 205 colon, 104%; with DU-145 prostate it was 107%; in the experiment on K-562 leukemia, 89.6%. The growth in the experiment with MALME-3M melanoma is 97.7%; with MDA-MB-231 breast, 94.6%; in the experiment with RXF 393 renal, 107%; in the experiment with SF-268 CNS, 99.3%; in the experiment with SF-295 CNS, 96.1%; in the experiment on SF-539 CNS, 110%. In addition, the growth is 83.5% with UACC-257 melanoma and 91.8% in the experiment on M14 melanoma.
On to `COc1cc2cc(Oc3ccc(NC(=O)Nc4ccc(F)c(C(F)(F)F)c4)cc3)c(C)nc2cc1OCCN1CCCCC1`, for which the growth in the experiment on NCI-H23 lung is 34.2%; in the experiment on NCI-H226 lung it was 81.1%; in the experiment on NCI-H322M lung, 69.5%; with HOP-62 NSCLC it was 95.4%; in the experiment on NCI-H460 lung, -69.2% (active); in the experiment on HOP-92 NSCLC it was 33.5%. Besides, the growth in the experiment on NCI-H522 lung was -66.6% (active); with A549/ATCC NSCLC it was -45.9% (active); in the experiment with 786-0 renal, 61.9%; in the experiment with COLO 205 colon, -64% (active); in the experiment on DU-145 prostate, -24.2% (active); in the experiment on K-562 leukemia, -34.7% (active). Further, the growth was -87.9% (active) in the experiment on MALME-3M melanoma; 27.6% in the experiment with MDA-MB-231 breast; 59.5% in the experiment on RXF 393 renal; 76.6% with SF-268 CNS; 72.8% in the experiment with SF-295 CNS; 75.3% in the experiment with SF-539 CNS. In addition, the growth is -52.5% (active) in the experiment on UACC-257 melanoma and -86.8% (active) in the experiment with M14 melanoma.

These data come from PubChem BioAssay (NCI).
